Inconclusive results are not listed. Unmarked numbers belong to inactive results. Calls of active or inactive are those of the source. Calls come from the whole dose curve; as a rule, active = well fitted inhibition curve with a large enough effect; inconclusive = small, poorly fitted or top-dose-only effect; inactive = no such curve, though single readings can be large or run the other way.
% is set by controls: 0 for no effect and ±100 for the full control effect.

For this assay, the system named is Zika virus NS2B-NS3 protease (linked construct). The assay is described as follows: Primary screen NINDS Rhodamine qHTS for Zika virus inhibitors (AID 1347160). Note: nearly all actives have a fitted effect of over 55% in size. The settings on record: purified NS2B-NS3 protease, Rhodamine110 substrate fluorescence; series mostly up to 33.1 µM; activity change, negative = inhibition: at the top concentration. In outline: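 Enzyme (25 nM, linked NS2B-NS3) was preincubated 15 min with compound in 10 mM Tris-HCl pH 8.0, 0.01% Tween 20. Rhodamine110 substrate (1.5 microM) was then added and fluorescence read at start and after 15 min.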
`C=C1C2(C)CC3C4(C)OC(C5OC56C4=CC(=O)OC6(C)C)C3(C)C13C(=O)OC(C)C3(O)C2=O` (stereo not drawn): the “activity change, negative = inhibition” value was 0.897%.
For `COc1c(O[C@@H]2O[C@H](CO)[C@@H](O)[C@H](O)[C@H]2O)c(CCC(=O)O)cc2ccoc12`, the “outcome” value is “inactive [at 33.1 µM]”.
Take `O=C(O)c1ccnc2cc(-c3nc4ccccc4n3CCN3CCCCC3)sc12`: the “activity change, negative = inhibition” value was 83.5% [at 57.1 µM].
For `COC(=O)C(Cc1ccccc1)NC(=O)c1ccccc1` (stereo not drawn), the “activity change, negative = inhibition” value was 13.2% [at 57.1 µM].
Consider `CC1(C)CC[C@]2(C(=O)O[C@@H]3O[C@H](CO)[C@@H](O)[C@H](O)[C@H]3O)CC[C@]3(C)C(=CCC4[C@@]5(C)C[C@@H](O)[C@H](O)[C@@](C)(CO)C5[C@H](O)C[C@]43C)C2C1` (stereo partly drawn), for which the “outcome” value was “inactive [at 15.1 µM]”.
Consider `Cc1oc2nc3c(c(NC(=O)CN4CCCC4=O)c2c1C)CCCC3`, for which the “activity change, negative = inhibition” value is 23.5% [at 57.1 µM].
With `COc1cc(O)c2c(c1Cl)CC(C)OC2=O` (stereo not drawn), the outcome was inactive.
The same measure, in the same setting: to `CN(C)CCC[C@]1(c2ccc(F)cc2)OCc2cc(C#N)ccc21` belongs “inactive”.

The values are drawn from PubChem BioAssay (NCATS).
